Compound activity (PubChem BioAssay)
Shown are actives, neighbours in structure and some others; about 2.5% of the full set was active somewhere.
D2 antagonist = antagonists of human D2 dopamine receptor; P14416; 340,000 tested, 2% active; inhibition, % at 10 µM; HEK293 TREx D2 cells, calcium flux, dopamine EC80; AID 485344; in the data active = inhibition above about 30%; inactive = below that, where a call was filed; note: 0% is about no effect
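Overnight-induced (tetracycline, 30 C) HEK293 T-REx cells carrying force-coupled D2 receive a no-wash calcium dye, then compound, then EC80 dopamine at 180 s; signals are read kinetically throughout.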
Anesthetic bind = binds horse apoferritin like a general anesthetic; P02791; Potency, µM (doses to about 77.5 µM), inactives show at the highest dose activity change, negative = displacement, actives largely listed as inhibitors; apoferritin/1-aminoanthracene competitive binding, fluorescence; AID 485281; 350,000 tested, 0.074% active; note: potency is the fitted concentration of half-maximal effect; % is set by controls: 0 for no effect and ±100 for the full control effect; nearly all actives have a fitted effect of over 20% in size
Target sequence (P02791 2-175 limits assumed): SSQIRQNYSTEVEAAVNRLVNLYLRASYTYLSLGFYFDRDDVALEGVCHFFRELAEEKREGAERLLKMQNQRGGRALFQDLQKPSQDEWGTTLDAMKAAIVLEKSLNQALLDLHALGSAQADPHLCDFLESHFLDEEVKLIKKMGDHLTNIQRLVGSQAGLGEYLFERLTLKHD
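Steps: apoferritin (10 uM) was premixed with half-saturated 1-AMA in PBS, compounds were pin-transferred, plates stood 10 min at room temperature, fluorescence was read at 380/535 nm, and curves were fitted with a Hill equation.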
D2 ag-1 = human D2 receptor agonism in beta-arrestin assay; P14416; DiscoveRx PathHunter D2 beta-arrestin, luminescence, 90 min; 100% = 57 uM dopamine signal; activation, % (test concentration not listed); 360,000 tested, 0.084% active; AID 624465; in the data active = activation above about 40%; inconclusive = between about 15% and that limit
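DiscoveRx PathHunter D2 beta-arrestin cells (2,100/well) attached overnight, then compound-stimulated 90 min at 37 C in HBSS/10 mM HEPES/0.1% Tween-20 buffer; beta-galactosidase complementation read by luminescence after 1 h at ambient temperature. Dopamine 57 uM final (EC100) as control.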
D2 PAM-1 = positively modulates the human D2 dopamine receptor allosterically; potentiation, % at 10 µM; 340,000 tested, 0.34% active; P14416; HEK293 T-REx D2, calcium flux, EC20 dopamine potentiation;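 active = potentiation over 3 SD above the plate norm, cut at about 30% in these data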; note: 0% is about no effect
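Tetracycline-induced Hek293 Trex D2 cells, force-coupled to calcium, loaded with no-wash calcium dye. Compound added with 180 s kinetic read for agonism, then EC20 dopamine and a further 180 s read for potentiation.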
D2 ag-2 = agonists of human D2 dopamine receptor | HEK293 T-REx D2 cells, calcium flux agonist mode | activation, % at 2 µM | P14416 | 340,000 tested, 0.53% active;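 active = activation over 3 SD above normal in the single-dose calcium agonist read, cut at about 30% in these data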; note: 0% is about no effect
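Agonism is scored from calcium flux in a force-coupled, inducible HEK293 cell line expressing D2, read kinetically for 180 s after compound addition against dopamine controls.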
D2 PAM-2 = potentiates the human D2 dopamine receptor allosterically | DiscoveRx D2 beta-arrestin cells, luminescence, 90 min; 100% = 57 uM dopamine signal | potentiation, % (test concentration not listed) | 360,000 tested, 0.23% active; in the data active = potentiation above about 50%; inconclusive = mostly about 30% to 49%
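D2 cells co-treated with compound plus 50 nM dopamine (EC20) for 90 min at 37 deg C to detect potentiation. Beta-arrestin recruitment was read as enzyme-fragment luminescence after 1 h at ambient temperature. Full response was set by 57 uM dopamine.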
D3 ag = activates human D3 dopamine receptor beta-arrestin recruitment; 2,300 tested, 4% active; DiscoveRx D3 beta-arrestin cells, luminescence, 90 min; Potency, µM (top dose mostly 76.9 µM), for the others: at the highest dose activation, most hits filed as activators; AID 720506; shares compounds with D2 ag-2;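 note: potency is the fitted concentration of half-maximal effect; 100% = dopamine control response; nearly all actives have a fitted effect of over 70% in size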
Target sequence (P35462 whole entry, looked up): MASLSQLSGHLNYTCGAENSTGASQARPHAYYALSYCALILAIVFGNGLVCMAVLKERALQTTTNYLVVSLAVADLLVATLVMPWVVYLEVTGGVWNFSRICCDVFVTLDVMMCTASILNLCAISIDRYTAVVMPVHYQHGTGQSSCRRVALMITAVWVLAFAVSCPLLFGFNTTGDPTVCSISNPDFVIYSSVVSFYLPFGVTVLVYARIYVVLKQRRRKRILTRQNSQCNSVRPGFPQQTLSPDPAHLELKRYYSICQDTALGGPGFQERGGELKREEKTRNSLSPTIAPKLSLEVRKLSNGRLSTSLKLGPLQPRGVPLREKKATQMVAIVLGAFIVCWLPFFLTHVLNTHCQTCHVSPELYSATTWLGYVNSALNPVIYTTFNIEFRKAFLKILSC
D2 ag-3 = counter-screen for D3 agonists: human D2 dopamine receptor agonism; shares compounds with D2 ag-2; DiscoveRx PathHunter D2 beta-arrestin, luminescence, 90 min; response scale: percent relative to full dopamine signal; Potency, µM (series often up to 76.9 µM), for inactives: top-dose activation, hits mostly activators; 2,300 tested, 5.9% active; note: potency is the fitted concentration of half-maximal effect; % of control where 0% means no effect; nearly all actives have a fitted effect of over 70% in size
The depositor's hits bear a star; ? = inconclusive; nt = no result given; [ ] = remark or other dose. Unless noted, calls come from the whole dose curve; as a rule, active = well fitted curve in the direction sought with a large enough effect; inconclusive = small, poorly fitted or top-dose-only effect, or another doubt; inactive = no such curve, though single readings can be large; an effect the other way counts as inactive or inconclusive.

SMILES	D2 antagonist	Anesthetic bind	D2 ag-1	D2 PAM-1	D2 ag-2	D2 PAM-2	D3 ag	D2 ag-3
CCOC(=O)C1(Cc2ccc(OC)cc2)CCN(C(=O)c2ccc3[nH]ccc3c2)CC1	-8	-16%	-5	11	0	-19	nt	nt
COc1ccc(-c2cc(=O)oc3c(C)c(OCC(=O)N(C)C)ccc23)cc1	-19	-8%	-2	4	0	-3	nt	nt
Cc1ccc(-n2nnnc2SCC(=O)c2c(N)n(C3CC3)c(=O)[nH]c2=O)c(C)c1	-8	nt	0	0	1	1	6%	-3%
Nc1nonc1-n1nnc(C(=O)N/N=C/c2cccs2)c1-c1ccc2c(c1)OCO2	7	?	-2	18	20	10	-6%	0%
COc1ccc(NC(=O)NC2CCCCCCC2)cc1OC	6	-11%	-1	-4	0	-12	nt	nt
Oc1cc2c(cc1CN1CCN(c3ncccn3)CC1)OCO2	83*	-2%	96*	-27	86*	?	?	0.56µM*
O=C(CN1CCN(c2ccccc2)CC1)N1CCN(c2ccccc2)CC1	-4	-10%	7	-14	47*	-11	?	21%
COc1cccc(-n2nc(C(N)=O)c(O)cc2=O)c1	13	0%	-1	-10	0	2	nt	nt
Cc1cc(N/N=C/c2ccccc2[N+](=O)[O-])nc(-n2nc(C)cc2C)n1	-10	-5%	-6	-15	34*	0	-6%	-3%
CCOC(=O)C1(Cc2cccc(OC)c2)CCN(Cc2cnc(SC)nc2)CC1	93*	-12%	-2	-19	59*	3	0%	?
CCCc1cc(=O)n(-c2nc3ccccc3s2)[nH]1	-14	0%	-1	3	0	11	nt	nt
O=C(O)c1ccccc1C(=O)N1CC=C(c2ccccc2)CC1	4	-13%	0	-18	29	-30	-3%	6%
O=C(CCN1CCN(c2ccccc2)CC1)N/N=C/c1ccccc1OC(F)F	88*	-10%	?	-22	75*	9	-5%	?
CC(C)CC(NC(N)=O)C(=O)NCc1ccc(Cl)cc1 (stereo unspecified)	5	-3%	5	-1	1	-10	nt	nt
CC(=O)Nc1ccc(C(=O)OCCCOC(=O)c2ccc(NC(C)=O)cc2)cc1	15	-2%	-1	-14	76*	-13	-5%	-4%
O=C(c1ccc(OCC2CCCO2)cc1)N1CCN(S(=O)(=O)c2cccc(F)c2)CC1 (stereo unspecified)	12	nt	-3	2	0	14	-2%	2%
CCN(CC)c1ccc2cc(C(N)=O)c(=N)oc2c1	-10	3%	-2	2	44*	2	-6%	2%
Cc1ccc(C(=O)COC(=O)CCS(=O)(=O)c2ccccc2)cc1[N+](=O)[O-]	nt	nt	-11	nt	nt	-32	-22%	-16%
CCN1CCN(c2ncnc3scc(-c4ccc(C)cc4)c23)CC1	68*	2%	110*	-27	70*	?	8%	2.8µM*
O=C(NCCCN1CCN(c2ccccc2F)CC1)C1CC(=O)N(C2CCCC2)C1 (stereo unspecified)	84*	2%	6	-18	78*	-2	?	?
COc1ccc(-c2cc(C(=O)N3CCCC(C(F)(F)F)C3)c3ccccc3n2)cc1 (stereo unspecified)	7	nt	2	9	0	1	-7%	-2%
O=S(=O)(c1cccc2cccnc12)N1CCOCC1	2	6%	-2	6	0	-6	nt	nt
CC(=O)N1c2ccc(S(=O)(=O)N3CCC(C(=O)Nc4ncccc4C)CC3)cc2CC1C (stereo unspecified)	5	-2%	1	-8	27	-5	-8%	-5%
CCOc1cc(C(=O)NCCCn2ccnc2)cc(OCC)c1OCC	-2	-5%	-2	9	-2	-29	nt	nt
COc1ccccc1NC(=O)C(C)OC(=O)C(C)SCC(=O)Nc1ccc(C)cc1 (stereo unspecified)	10	nt	-3	-14	-1	-20	-2%	-3%
SMILES	D2 antagonist	Anesthetic bind	D2 ag-1	D2 PAM-1	D2 ag-2	D2 PAM-2	D3 ag	D2 ag-3
Nc1ccc(Oc2ccc3c(c2)OCO3)cc1	2	?	-8	-4	0	-5	nt	nt
Cc1cccc(C)c1OCC(O)CN1CCN(c2ccccc2)CC1 (stereo unspecified)	87*	-7%	?	-28	80*	-22	-2%	?
CCOC(=O)C1CCN(Cc2cn(C)nc2-c2ccc(Oc3ccccc3)cc2)CC1	20	-15%	5	-8	18	-5	-12%	9%
CCCC(c1nnnn1CCOC)N1CCN(Cc2ccccc2)CC1 (stereo unspecified)	-17	3%	1	-8	33*	-7	-11%	4%
CC(OC(=O)CNC(=O)c1ccc(Br)cc1)C(=O)NC1CCCCC1C (stereo unspecified)	3	nt	-5	-7	0	-11	-1%	0%
COc1cc(C2N(Cc3ccccc3)CCN2Cc2ccccc2)ccc1OC(C)=O	27	-9%	-4	-14	9	-2	-5%	-5%
COC(=O)C1CCN(Cc2ccc(OCCCN3CCN(c4ccc([N+](=O)[O-])cc4)CC3)cc2)CC1	75*	-9%	-3	-24	54*	-16	3%	29%
COc1cc(C(=O)N2CCN(C(=O)c3ccccc3)CC2)cc(OC)c1OC	-6	-3%	-3	-6	0	-9	nt	nt
CCCc1nnc(NC(=O)COc2ccc3c(c2)OCO3)s1	-1	-4%	0	-13	-2	4	nt	nt
COc1ccccc1N1CCN(CCCNC(=O)Nc2ccccc2C)CC1	87*	-12%	2	-26	23	-12	-12%	3%
O=C(c1ccc2c3c(cccc13)CC2)C1CCCN(C(=O)c2ccc[n+]([O-])c2)C1 (stereo unspecified)	22	-4%	2	0	0	-5	-7%	-3%
COc1ccc(NC(=O)CSc2ccc3nnc(CCNC(=O)c4ccccc4)n3n2)cc1	21	-8%	-3	-3	0	-9	-8%	2%
CCc1c(C)nc(SCC(=O)Nc2cccc(Br)c2)[nH]c1=O	-43	-6%	-1	-8	-1	-13	nt	nt
O=C(Cc1ccccc1)NNC(=S)Nc1ccc(Cl)cc1	5	-9%	-7	-20	44*	-19	1%	-4%
